{
  "source": "PubChem BioAssay AID743167",
  "about": "(National Center for Advancing Translational Sciences (NCATS), 2013)",
  "note": "Several values for one entry are separate records, joined by “and”; a condition that tells them apart may be missing. Equal entries are not always repeated. Records with an inconclusive call do not appear. Activity calls are given as the source filed them. Calls come from the whole dose curve; as a rule, active = well fitted activation curve with a large enough effect; inconclusive = small, poorly fitted or top-dose-only effect; inactive = flat fitted curve, though single readings scatter.",
  "data": [
    {"assay": "Extended Characterization of HPGD Inhibitors: PGE2 Assay in A549 Cells", "settings": "PGE2 HTRF level, 16 h", "from_the_text": "The central role of HPGD is to inactivate prostaglandins such as prostaglandin E2 (PGE2) or prostaglandin D2 (PGD2). These prostaglandins are involved in a number of processes, including inflammation, differentiation, and cellular signaling, which makes HPGD an important target for pharmacological intervention. A number of prostaglandins of particular biological interest have been identified as substrates of HPGD. […] Over-production of PGE2 has been reported to promote tumor-associated neovascularization, cell proliferation, and tumor growth. […] In this orthogonal assay, we set out to measure if compounds were able to increase PGE2 production NIH Chemical Genomics Center [NCGC] NIH Molecular Libraries Probe Centers Network [MLPCN] MLPCN Grant: MH084681 Assay Submitter (PI): Structural Genomics Consortium\nA549 cells, LNCaP cells or media were dispensed in 384-well plates (ProxiPlate-384 Plus, PerkinElmer, Shelton, CT) at 5,000 cells/9.9 uL/well using a CappAero384 multichannel pipette (Odense, Denmark). Separately on the plate, 10 uL of PGE2 calibration standards at a starting assay concentration of 5,000 pg/mL (1:2 dilution, 12-points, n = 1, prepared in media, Cisbio, Bedford, MA) were dispensed. Compounds (100 nL, final concentration range from 41.9 nM to 100 uM) were transferred using an ATS Acoustic Liquid Dispenser (EDC Biosystems, Fremont, CA). After being mixed using an automated liquid handler (CyBio, Jena, Germany), samples were incubated (37 deg C, 5% CO2, under a humidified atmosphere) for 16 hours. PGE2 labeled conjugates were added to each well, first 5 uL of PGE2-d2, followed by 5 uL of anti-PGE2-cryptate, centrifuged (1,500 rpm, 15 sec) and incubated (RT, protected from light) for 5 hours. Time-resolved fluorescence intensity (320 nm excitation, 615 and 665 nm emission) was measured using an Envision plate reader (PerkinElmer). Data was expressed as the ratio of 665 nm/615 nm emissions. Concentration (pg/mL) of samples were calculated from a 4-parameter logistic calibration curves of the PGE2 standards.", "values": [
      {"smiles": "Cc1cccc(-n2cnc3cc(C(=O)N4CCCC(C)C4)ccc32)c1", "note": "(centres undefined)", "Potency": "9.35 µM (active)"},
      {"smiles": "Cc1cc(-c2nnc3n2CCCCC3)c(C)n1-c1ccc(C(C)(C)C)cc1", "Potency": "8.33 µM (active) and 13.2 µM (active)"},
      {"smiles": "COC(=O)[C@]12CCC(C)(C)C[C@H]1[C@H]1C(=O)C=C3[C@@]4(C)C=C(C#N)C(=O)C(C)(C)[C@@H]4CC[C@@]3(C)[C@]1(C)CC2", "Potency": "16.6 µM (active)"},
      {"smiles": "Cc1cc(-c2nnc3n2CCCCC3)c(C)n1-c1cccnc1", "Potency": "1.87 µM (active)"}
    ]}
  ]
}
